# The whole screen tested about 1,300 compounds, of which about 25 (2%) were called active. How the calls were made is not given here. The list comes from a sample in which actives are over-represented; it also holds similar structures and randomly drawn compounds.
# Molecular target: Estrogen receptor (Homo sapiens) (UniProt P03372)
# Assay: blockers of coactivator recruitment to ERα – biochemical, LOPAC library, TR-FRET, primary screen (AID 694);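 further: receptor was agonist-bound with estradiol present during the assay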
# Details: TR-FRET ERalpha-coactivator peptide binding, stronger effect = higher value
# Sequence of Estrogen receptor (Homo sapiens) (P03372 whole entry, looked up): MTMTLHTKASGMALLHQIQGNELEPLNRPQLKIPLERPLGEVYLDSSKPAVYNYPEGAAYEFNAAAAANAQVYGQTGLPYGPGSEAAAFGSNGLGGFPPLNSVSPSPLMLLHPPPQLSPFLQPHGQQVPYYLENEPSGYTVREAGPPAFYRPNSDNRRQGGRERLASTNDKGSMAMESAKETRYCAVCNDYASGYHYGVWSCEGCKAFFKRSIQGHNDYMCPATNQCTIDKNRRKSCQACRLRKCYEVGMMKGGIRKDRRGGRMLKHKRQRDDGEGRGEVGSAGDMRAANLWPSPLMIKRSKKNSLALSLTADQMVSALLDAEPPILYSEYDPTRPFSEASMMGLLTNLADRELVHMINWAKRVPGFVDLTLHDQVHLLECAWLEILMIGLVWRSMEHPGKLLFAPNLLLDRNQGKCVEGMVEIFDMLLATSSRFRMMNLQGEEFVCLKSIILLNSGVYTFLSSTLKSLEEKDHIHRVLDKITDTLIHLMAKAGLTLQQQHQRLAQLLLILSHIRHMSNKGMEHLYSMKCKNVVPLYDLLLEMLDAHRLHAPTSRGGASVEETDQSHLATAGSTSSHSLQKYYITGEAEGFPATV
Compound,inhibition (at 45 µM),"inhibition (inhibition, at 15 µM) [%]"
C=CCN1CCc2c(cc(O)c(O)c2Cl)C(c2ccccc2)C1 (configuration not stated),-1.29% (inactive),-1.34
O=Nc1ccc2oc(=O)ccc2c1,0.4% (inactive),0.59
NS(=O)(=O)c1cccc2c1c([N+](=O)[O-])cc1nc(O)c(O)nc12,-0.73% (inactive),-5.25
COc1cc(C(=O)OCCCN2CCCN(CCCOC(=O)c3cc(OC)c(OC)c(OC)c3)CC2)cc(OC)c1OC,-2.88% (inactive),-1.75
CC(=O)[C@H]1CCC2C3CC=C4C[C@@H](OS(=O)(=O)O)CC[C@]4(C)C3CC[C@@]21C (some centres not stated),0.32% (inactive),0.94
CN1CCc2cc(Cl)c(O)cc2[C@@H](c2ccccc2)C1,1.68% (inactive),0.35
CNC(=O)Oc1ccc2c(c1)[C@]1(C)CCN(C)[C@@H]1N2C,-8.56% (active),56.6
O=C(O)CCCCCC[C@H]1C(=O)NC(=O)N1CC[C@@H](O)C1CCCCC1,4.54% (inactive),37.6
NCC(O)C1CCCCCCC1 (configuration not stated),-4.78% (inactive),1.99
Cc1cc(NC(=O)Nc2ccc3c(ccn3C)c2)sn1,0.07% (inactive),-2
CCSC(=N)N,-21.8% (inactive),0.66
[N-]=[N+]=Nc1ccc(C(=O)CSC[C@H](NC(=O)CC[C@H](N)C(=O)O)C(=O)NCC(=O)O)cc1,75.4% [fluorescence artefact?] (active),74
COc1cc2c(CCNC(C)=O)c[nH]c2cc1O,-5.77% (inactive),-3
Cc1nc(N=Nc2cc(S(=O)(=O)O)c3cc([N+](=O)[O-])cc(S(=O)(=O)O)c3c2)c(COP(=O)(O)O)c(C=O)c1O,60.6% (inactive),46.2
CCCCCN(CCCCC)C(=O)C(CCC(=O)O)NC(=O)c1ccc(Cl)c(Cl)c1 (configuration not stated),0.49% (inactive),8.19
NC(=NCCC[C@H](N)C(=O)O)NO,3.2% (inactive),2.74
N#C/C(=C\c1ccc(O)c(O)c1)C(=O)NCCCNC(=O)/C(C#N)=C/c1ccc(O)c(O)c1,51.7% (inactive),37.2
Cc1nc(N=Nc2ccc(C(=O)O)cc2)c(COP(=O)(O)O)c(C=O)c1O,6.52% (inactive),-0.22
Cc1cc(C)c(NC(=O)C[C@H](CC(=O)O)c2cccc3ccccc23)c(C(=O)N2CCC3(CCCC3)CC2)c1,4.81% (active),53
CN1CCN(c2nc3cc(C(F)(F)F)ccc3n3cccc23)CC1,-8.98% (inactive),-4.03
C=CCN1CCc2c(cc(O)c(O)c2Br)[C@@H](c2ccccc2)C1,2.69% (inactive),6.75

Compound,inhibition (at 45 µM),"inhibition (inhibition, at 15 µM) [%]"
OCC1O[C@H](O)C(Cl)C(O)C1O (some centres not stated),2.62% (inactive),2.64
N#CC(Cc1ccc(O)c(O)c1)C(=O)N1CCc2ccccc21 (configuration not stated),4.21% (inactive),-5.26
CN(C)CCCN1c2ccccc2Sc2ccc(C(F)(F)F)cc21,1.43% (inactive),1.81
COC(=O)c1c(-c2cc(OC)c(OC)c(OC)c2)c2ccnc(OCc3ncccn3)c2c(=O)n1Cc1ccnc(C)c1,-0.01% (inactive),7.82
CCCn1c(=O)c2c(ncn2C)n(CCC)c1=O,5.51% (inactive),-1.66
CN1C(C)(C)CCCC1(C)C,-1.09% (inactive),-2.02
CC[N+](CC)(CC)CC(=O)Nc1c(C)cccc1C,-2.22% (inactive),1.79
CN[C@H]1CC[C@@H](c2ccc(Cl)c(Cl)c2)c2ccccc21,4.49% (inactive),4.91
O=S(=O)(c1cccc2c(I)cccc12)N1CCCNCC1,21.6% (inactive),3.12
Cc1cccc(C)c1OCC(N)C(C)C (configuration not stated),-0.93% (inactive),-1.42
O=C(Cc1ccc(Cl)c(Cl)c1)OCCN1CCCC1,-23.1% (inactive),-1.83
CN[C@H](CC(=O)O)C(=O)O,-0.69% (inactive),-0.99
OC[C@H]1O[C@@H](n2cnc3cncnc32)[C@H](O)[C@@H]1O,-0.26% (inactive),-1.71
CSC(N)=NCCC[C@H](N)C(=O)O,0.58% (inactive),-0.49
OC[C@H]1O[C@@H](n2cnc3c(NC4CCCCC4)ncnc32)[C@H](O)[C@@H]1O,-1.41% (inactive),-1.34
CCOC(=O)c1cnc2c(cnn2CC)c1NN=C(C)C,1.01% (inactive),-4.69
COC(=O)[C@H]1[C@H]2C[C@H]3c4[nH]c5ccccc5c4CCN3C[C@H]2CC[C@@H]1O,1.18% (inactive),3.29
O=C(O)C1=CC(=C(c2ccc(O)c(C(=O)O)c2)c2ccc(O)c(C(=O)O)c2)C=CC1=O,88.6% [fluorescence artefact?] (active),76
N=c1nc(N2CCCCC2)cc(N)n1O,2.01% (inactive),-3.53
CC[C@@H](C)[C@H]1O[C@]2(CC[C@@H]1C)C[C@@H]1C[C@@H](C/C=C(\C)[C@@H](O[C@H]3C[C@H](OC)[C@@H](O[C@H]4C[C@H](OC)[C@@H](O)[C@H](C)O4)[C@H](C)O3)[C@@H](C)/C=C/C=C3\CO[C@@H]4[C@H](O)C(C)=C[C@@H](C(=O)O1)[C@]34O)O2,-0.86% (inactive),3.41
O=C(/C=C/c1ccc(O)cc1)c1ccc(O)cc1O,10.8% (inactive),-3.98

Compound,inhibition (at 45 µM),"inhibition (inhibition, at 15 µM) [%]"
O=C(O)CCC(NC(=O)c1ccccc1C(=O)O)C(=O)O (configuration not stated),-0.22% (inactive),0.4
Nc1ccc(N2C(=O)c3ccccc3C2=O)c(Cl)c1,-4.66% (inactive),-3.36
O=c1[nH]c2cc(C(F)(F)F)ccc2n1-c1cc(C(F)(F)F)ccc1O,2.02% (inactive),1.4
CN1CCc2c(cc(O)c(O)c2Cl)C(c2cccc(Cl)c2)C1 (configuration not stated),7.51% (inactive),4.56
O=[N+]([O-])c1ccc(-c2nc(-c3ccc(F)cc3)c(-c3ccncc3)[nH]2)cc1,-3.67% (inactive),-0.79
NC(N)=N[C@@H](CCC(=O)O)C(=O)O,-1.09% (inactive),5.9
COc1ccccc1N1CCN(CCN(C(=O)c2ccc(I)cc2)c2ccccn2)CC1,10.1% (inactive),2.05
Nc1nc(Cl)nc2c1ncn2[C@@H]1O[C@H](COP(=O)(O)OP(=O)(O)OP(=O)(O)O)[C@H](O)C1O (some centres not stated),-8.59% (inactive),-0.94
Oc1ccc(-c2nc(-c3ccc(F)cc3)c(-c3ccncc3)[nH]2)cc1,-3.04% (inactive),-1.6
Cc1cccc(C)c1NC(=O)C[N+](C)(C)C,0.37% (inactive),-1.43
Cc1c(CC(C)(C)C(=O)O)n(Cc2ccc(Cl)cc2)c2ccc(F)cc12,9.14% (inactive),5.8
C=CC[C@H](N)C(=O)O,-2.53% (inactive),-5.06
C[N+](C)(C)CCC(=O)c1cccc2ccccc12,4.57% (inactive),3.36
Oc1ccc(O)cc1,0.27% (inactive),-2.06
Cc1cc(N)c2ccccc2[n+]1CCCCCCCCCCCCCC[n+]1c(C)cc(N)c2ccccc21,73.8% [fluorescence artefact?] (active),65.9
Nc1nc2c(nc(Br)n2C2OC3COP(=O)(O)O[C@@H]3C2O)c(=O)[nH]1 (some centres not stated),-3.13% (inactive),-2.06
CN(C)CCN(Cc1cccs1)c1ccccn1,0.3% (inactive),3.28
N[C@@H](CC(=O)O)C(=O)O,-5.55% (inactive),-8.89
Cn1cnc2c(NCc3ccccc3)nc(NCCO)nc21,3.75% (inactive),1.76
CSc1nc(N)c2ncn([C@@H]3O[C@H](COP(=O)(O)OP(=O)(O)OP(=O)(O)O)[C@H](O)C3O)c2n1 (some centres not stated),-1.74% (inactive),-5.35
CC(CCc1ccc(O)cc1)NCCc1ccc(O)c(O)c1 (configuration not stated),-5.5% (inactive),1.1

Compound,inhibition (at 45 µM),"inhibition (inhibition, at 15 µM) [%]"
N=C(N)c1ccc(OCCCCCOc2ccc(C(=N)N)cc2)cc1 (tested in a mixture with another compound),3.73% (inactive),1.26
O=C(Nc1cccc(C(=O)Nc2ccc(S(=O)(=O)O)c3cc(S(=O)(=O)O)cc(S(=O)(=O)O)c23)c1)Nc1cccc(C(=O)Nc2ccc(S(=O)(=O)O)c3cc(S(=O)(=O)O)cc(S(=O)(=O)O)c23)c1,-3.86% (inactive),-2.37
O=C(Nc1cc(C(=O)Nc2ccc(S(=O)(=O)O)cc2S(=O)(=O)O)cc(C(=O)Nc2ccc(S(=O)(=O)O)cc2S(=O)(=O)O)c1)Nc1cc(C(=O)Nc2ccc(S(=O)(=O)O)cc2S(=O)(=O)O)cc(C(=O)Nc2ccc(S(=O)(=O)O)cc2S(=O)(=O)O)c1,22.9% (inactive),17.2
CCCCN1CCC(COC(=O)c2cc(Cl)c(N)c3c2OCCO3)CC1,-8.8% (inactive),-4.44
CC(CCc1ccccc1)NCC(O)c1ccc(O)c(C(N)=O)c1 (configuration not stated),5.4% (inactive),3.9
CC(C)C[C@H](NC(=O)[C@H](O)[C@H](N)Cc1ccccc1)C(=O)O,-1.92% (inactive),-0.07
NC(CO)C(=O)NNCc1ccc(O)c(O)c1O (configuration not stated),90.3% [fluorescence artefact?] (active),63.1
NCCCS(=O)(=O)O,-5.28% (inactive),-0.89
Nc1nc(SCc2ccc([N+](=O)[O-])cc2)c2ncn([C@@H]3O[C@H](CO)[C@H](O)C3O)c2n1 (some centres not stated),-19.1% (inactive),-4.91
O=C1c2c(O)cc(O)cc2OC(c2ccc(O)c(O)c2)C1O (configuration not stated),7.88% (inactive),5.23
OC[C@H]1O[C@@H](n2cnc3c(NC4CCCC4)ncnc32)C(O)[C@H]1O (some centres not stated),-0.88% (inactive),3.03
CC(=O)NCCc1c[nH]c2ccc(O)cc12,-5.1% (inactive),4.29
CSc1nc(N)c2ncn([C@@H]3O[C@H](COP(=O)(O)OP(=O)(O)O)[C@H](O)C3O)c2n1 (some centres not stated),2.87% (inactive),-1.28
C[C@]12CCC(=O)C=C1CC[C@@H]1[C@@H]2[C@@H](O)C[C@@]2(C)[C@H]1CC[C@]2(O)C(=O)COC(=O)CCC(=O)O,0.81% (inactive),1.7
O=S(=O)(c1cccc2c(Cl)cccc12)N1CCCNCC1,-6.25% (inactive),-1.24
CC1=C(CC(=O)O)c2cc(F)ccc2/C1=C\c1ccc(S(C)(=O)=O)cc1,2.44% (inactive),2.34
O=[N+]([O-])c1cccc2c(Br)[nH]nc12,-0.31% (inactive),-5.48
Cc1cnc(NC(=O)C2=C(O)c3ccccc3S(=O)(=O)N2C)s1,1.42% (inactive),-3.85
